High-throughput results as filed in PubChem.
DAX1 inh-1 – inhibitors of DAX1 repression of SF-1 activated StAR promoter | HEK293T StAR-luciferase reporter, SF-1/DAX-1 repression relief | AID 652010 | 370,000 tested, 1.1% active | inhibition, % at 6.8 µM;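 active = inhibition above the mean over all tested compounds plus 3 SD, cut at about 3.6% in these data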;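 also: 0% = DAX-1 cells with DMSO and 100% = cells lacking DAX-1 with DMSO; higher inhibition means more luminescence from relief of DAX-1 repression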
ssDAF-12 act – activates DAF-12 receptor from parasite S. stercoralis | HEK293 ssDAF-12/GRIP1 lit1-tk-luc reporter, luminescence; % of 3 µM dafachronic acid response | activation, % at 6.8 µM | 370,000 tested, 1% active | AID 652126;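 active = activation above the mean over all tested compounds plus 3 SD, cut at about 0.9% in these data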;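 also: 0% = DMSO-only wells and 100% = 3 µM delta7-dafachronic acid wells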
hgDAF-12 ag – agonists of H. glycines DAF-12 nuclear receptor | HEK293 GAL4-hgDAF12 UAS-luciferase reporter, agonist luminescence; normalized to butyrate control | activation, % at 6.8 µM | 370,000 tested, 1.8% active;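 active = activation above a cutoff set at the mean of all screened compounds plus 3 SD, cut at about 10% in these data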;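 also: 0% = DMSO wells and 100% = sodium butyrate wells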
hcDAF12 agonist – activators of H. contortus DAF-12 nuclear receptor; HEK293 hcDAF-12 lit1-tk-luc reporter, luminescence; 0% DMSO, 100% Δ7-dafachronic acid; activation, % at 6.8 µM; 370,000 tested, 1.4% active;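 active = activation above the mean of all tested compounds plus 3 SD, cut at about 5.5% in these data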;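 also: 100% = response to 3 µM Δ7-dafachronic acid high control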
DAX1 inh-2 – inhibitors of human orphan nuclear receptor DAX1 (NR0B1); P51843; 340,000 tested, 0.99% active; HEK293 Gal4-DAX1 luciferase reporter, luminescence; inhibition, % at 6.75 µM;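 active = inhibition above the mean over all tested compounds plus 3 SD, cut at about 4.2% in these data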;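 also: 0% = DAX1-transfected cells with DMSO and 100% = empty-vector control cells with DMSO; inhibition shows as a rise in luminescence from relieved DAX1 repression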
SMARCA2 activ – activators of SMARCA2 function | MG213 cells, MMTV-luciferase reporter, dexamethasone, overnight | activation, % at 9.1 µM | 370,000 tested, 1% active; in the data active = activation above about 7.8%;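 also: 0% = vehicle wells and 100% = reference activator wells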
DAX1 conf – confirmation of human DAX1 (NR0B1) inhibitors. shares compounds with DAX1 inh-1. HEK293T StAR-promoter luciferase reporter, SF-1/DAX-1 repression. inhibition, % at 6.8 µM. 2,400 tested, 87% active. AID 652134;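 active = inhibition above the average of every tested compound plus 3 SD, cut at about 3.8% in these data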;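 also: 0% = DAX-1 cells with DMSO and 100% = no DAX-1 control cells with DMSO; active compounds raise luminescence by relieving repression of the StAR reporter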
Target sequence (P51843 whole entry, looked up): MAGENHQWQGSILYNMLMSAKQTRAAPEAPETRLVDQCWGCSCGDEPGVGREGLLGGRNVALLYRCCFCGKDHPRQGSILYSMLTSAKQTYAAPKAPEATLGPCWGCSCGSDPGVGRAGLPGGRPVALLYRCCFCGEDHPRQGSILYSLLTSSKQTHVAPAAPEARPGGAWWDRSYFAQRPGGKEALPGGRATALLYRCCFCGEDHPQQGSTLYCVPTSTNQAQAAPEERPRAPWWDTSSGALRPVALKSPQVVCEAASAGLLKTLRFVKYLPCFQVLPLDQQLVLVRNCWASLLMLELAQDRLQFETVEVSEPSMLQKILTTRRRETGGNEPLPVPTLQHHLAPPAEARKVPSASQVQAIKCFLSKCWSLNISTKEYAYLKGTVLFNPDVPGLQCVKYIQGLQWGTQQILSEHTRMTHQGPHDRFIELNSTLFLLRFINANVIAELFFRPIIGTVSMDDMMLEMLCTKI
SF1 AF2mut Luc – nonselective inhibitor or artifact in SF-1 mutant DAX1 counter-screen; shares compounds with DAX1 inh-1; HEK293 StAR-luciferase, SF-1 AF2 mutant, luminescence; inhibition, % at 6.8 µM; 2,400 tested, 78% active;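 active = inhibition above the mean of all tested compounds plus 3 SD, cut at about 3% in these data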;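 also: 0% = DAX-1 transfected cells with DMSO and 100% = cells without DAX-1 with DMSO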
Active calls of the source: *; / = no result given. The list is not random: actives were taken first. Their share in the collection is about 4.8%.

SMILES	DAX1 inh-1	ssDAF-12 act	hgDAF-12 ag	hcDAF12 agonist	DAX1 inh-2	SMARCA2 activ	DAX1 conf	SF1 AF2mut Luc
Nc1nc2c(C(=O)N3CCCC3)nnn2c2ccccc12	4.7*	-1	11*	3	/	4	9.2*	4.8*
O=C(c1ccc(F)cc1)n1ccc(-c2cnc(-c3ccccc3)s2)n1	5.0*	0.9*	13*	5.9*	3	6	13*	5.5*
C[C@@H]1CN([C@H](C)CO)C(=O)CCCn2nncc2CO[C@@H]1CN(C)S(=O)(=O)c1ccc2c(c1)OCCCO2	4.8*	-1	3	2	1	-1	2	2
Cc1ccc(S(=O)(=O)N(C)C)cc1NC(=O)COC(=O)/C=C/c1ccc2ccccc2n1	5.0*	0	3	1	0	3	1	0
Cc1cc(NC(=O)c2cc(-c3ccc(C)s3)nc3ccccc23)no1	-1	1.7*	3	1	1	2	/	/
C[C@H]1[C@@H](NC(=O)C(c2ccccc2)c2ccccc2)CC[C@@]23CCCN2C(=O)CCC[C@@H]13	/	-1	0	-2	/	/	/	/
O=C(Nc1ccc(N2CCOCC2)c(Cl)c1)c1ccc(Cl)cc1	0	-1	0	0	-1	0	/	/
CC(=O)Nc1nc(-c2ccc(-c3ccccc3)cc2)cs1	4.5*	-1	4	1	2	-1	5.9*	4.5*
Cc1ccn2c(Cc3ccccc3)c(-c3ccccc3)nc2c1	5.5*	-1	11*	4	3	1	2	2
Cc1[nH]c2ccccc2c1CC(=O)Nc1ccc(Nc2cccnc2)c(-c2ccc(Oc3ccccc3)cc2)c1	-1	0	0	2	/	-5	/	/
COc1cccc(/C=C/C(=O)OCC(=O)N2CCCC2)c1OC	4.4*	-1	3	0	1	-1	/	/
CC(C)(C)C1(O)CC(C(F)(F)F)=NN1C(=O)CCCc1ccccc1 (stereo unspecified)	0	-1	-1	0	4.6*	-2	/	/
COc1ccccc1OCC(=O)NNC(=O)CSC(=S)N1CCCC1	5.1*	0	-1	0	-1	-1	-1	0
COc1cc(SC)ccc1C(=O)Nc1ccc(Cl)cn1	5.3*	1	12*	5	0	7	-2	-4
CCCCNC(=O)N1CCC(c2nc3ccc(Cl)cc3[nH]2)CC1	-1	-1	0	-1	/	-4	/	/
CCCNC(=O)c1noc2c1CCc1ccccc1-2	4.5*	0	8	2	0	7	2	3.0*
CCCCOc1ccc(-c2cn3ccccc3n2)cc1[N+](=O)[O-]	0	-1	11*	1	-1	7	/	/
CC1(C)CC(=O)C=C(c2ccccc2-c2ccc3c(c2)OCO3)C1=O	-1	-1	0	0	/	-4	/	/
Cc1nn(-c2ccccc2)c(C)c1C(=O)OCC(=O)Nc1ccccc1F	7.4*	0	10	2	1	6	7.0*	3.6*
O=C(NNC(=S)Nc1ccccc1Cl)c1ccccc1Cl	11*	0	10	5	2	5	11*	6.7*
O=C(c1cc(-c2ccc(Cl)c(Cl)c2)on1)N1CCOCC1	1	0	3	1	1	1	/	/
Cc1ccc(C)c(NC(=O)C(=O)NCCCN2CCOCC2)c1	0	-1	11*	-1	1	0	/	/
CCOc1ccc(N(CC(=O)Nc2ccccc2OCC)S(=O)(=O)c2c(C)noc2C)cc1	13*	0	1	1	0	-4	16*	-7
Cc1cccc(NC(=S)NCc2ccc3c(c2)OCO3)c1	-1	-1	0	0	0	-2	/	/
COC(=O)[C@]12C[C@H](CC(=O)NCc3ccc(OC)c(OC)c3)C(=O)N(CCC3=CCCCC3)C1=C[C@H](C1CCCC1)O[C@@H]2C	-1	-1	-4	-1	/	-3	/	/
SMILES	DAX1 inh-1	ssDAF-12 act	hgDAF-12 ag	hcDAF12 agonist	DAX1 inh-2	SMARCA2 activ	DAX1 conf	SF1 AF2mut Luc
CCCCc1nc2ccccc2[nH]1	1	-2	2	0	0	0	/	/
Cc1nc(NC(=O)CSC2=NCCS2)sc1C(=O)N(C)C	12*	-1	3	2	0	1	11*	4.5*
COCCNC(=O)C(c1ccc(O)cc1)N(Cc1ccco1)C(=O)CCC(=O)Nc1ccccn1 (stereo unspecified)	0	-1	2	-2	-1	-1	/	/
O=C(Nc1ccc2ccccc2c1)c1cccnc1	4.7*	0	8	3	2	2	11*	7.7*
COc1ccc(-c2ccc(SCC(=O)N3CCOCC3)nn2)cc1	1	-1	4	0	1	-1	/	/
COc1ccc(NC(=S)NC(=O)c2ccccc2)cn1	4.6*	0	13*	2	1	5	4	4.3*
CCOc1cccc(C(=O)Nc2nnc(-c3ccco3)s2)c1	5.0*	1	11*	5	-1	7	15*	5.1*
Cc1ccc(Cc2c(-c3ccc(Cl)cc3)nc3cc(C)ccn23)cc1	7.2*	0	7	4	3	7.8*	3	0
COc1cc(/C=C2\S/C(=N/S(=O)(=O)c3ccccc3)NC2=O)c([N+](=O)[O-])cc1OC	1	-1	3	-1	1	2	/	/
O=C(NNC(=S)Nc1cccc(Cl)c1)c1ccccc1	5.3*	0	6	3	1	4	4.8*	4.0*
COCCN1Cc2cc(C(=O)OC)c3c(c2C1=O)c1ccccc1n3S(=O)(=O)c1ccc(OC)cc1	0	-1	1	0	/	-1	/	/
Cc1nc2sc(C(=O)c3ccccc3)c(N)c2c(C)c1C	-1	-1	6	0	1	0	/	/
COC(=O)[C@]12C[C@H](CC(=O)N3CCN(C(=O)C4CC4)CC3)C(=O)N(Cc3ccccc3)C1=C[C@H](C1CCCC1)O[C@@H]2C	0	-1	-3	-1	/	0	/	/
FC(F)(F)c1ccccc1Cc1c(C2CCCCC2)nc2c3ccccc3ccn12	2	1.7*	3	2	/	-1	/	/
CCCn1c(NC(=O)c2ccccc2)nc(Cc2ccccc2)c1-c1ccc(OC)cc1	1	-1	0	0	/	-3	/	/
O=C(Nc1ccc2ccccc2c1)c1cnccn1	5.5*	1	11*	6.4*	2	5	14*	7.9*
CC(C)CCNC(=O)[C@H]1COC(O)([C@H](Cc2ccccc2)NC(=O)[C@@H](NC(=O)OCc2ccccc2)C(C)C)CN1C (stereo partly specified)	/	-1	1	1	/	/	/	/
CC(C)N1CCc2c(sc(NC(=O)C(F)F)c2-c2nc3ccccc3s2)C1	/	-2	5	0	/	/	/	/
CC(C)=CC(=O)Nc1ccc2c(c1)OCO2	6.1*	0	10	5	0	4	12*	7.7*
COC(=O)C1CCN(C2CN(Cc3cn(Cc4ccc(C(F)(F)F)cc4)nn3)S(=O)(=O)C2)CC1 (stereo unspecified)	-1	-1	-1	1	/	1	/	/
CCCCCCCCN1C(=O)[C@@H](CC(=O)NCc2cccc3ccccc23)C[C@@]2(C(=O)OC)C1=C[C@H](C1CCCC1)O[C@@H]2C	0	0	0	1	/	-5	/	/
